Source: PubChem BioAssay
IDE cell inh: cellular human IDE inhibition; P14735; HEK cells, FAbetaB cleavage, fluorescence polarization; inhibition, % at 5.59 µM; 320,000 tested, 0.41% active; AID 434962;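 active = percent inhibition above the average of all tested compounds plus 3 SD, set per screening campaign, cut at about 16% in these data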;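 also: IDE supplied by intact live HEK cells; FP after avidin binding of uncleaved biotin substrate so inhibition keeps polarization high; 0% = DMSO wells and 100% = 60 µM reference IDE inhibitor Ii1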
PP1 inh: PP1-alpha (human) inhibition in PP5 counter-screen; 320,000 tested, 0.9% active; purified PP1alpha, OMFP fluorescence; inhibition, % at 6.7 µM; AID 2235;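 active = inhibition above the mean inhibition of all tested compounds plus 3 SD, computed separately for each screening campaign, cut at about 15% in these data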
IDE cell activ: IDE (human) activation, cell-based. AID 493087. HEK cells, FAbeta-B cleavage, fluorescence polarization; 0% vehicle, 100% cell-free pure enzyme wells. P14735. activation, % at 5.96 µM. 340,000 tested, 0.073% active;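 active = activation above the mean of all tested compounds plus 3 SD, set per screening campaign, cut at about 17% in these data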
SKKanGAS inh: blocks kanamycin growth of S. pyogenes SKKanGAS strain; BacTiter-Glo, 6 h; inhibition, % at 7.5 µM; 300,000 tested, 1.3% active; AID 1662;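 active = mean replicate score, as percent of positive control median, at least 50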;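 also: strain carries kanamycin resistance gene driven by streptokinase promoter and grows in 40 µg/ml kanamycin; loss of luminescence reflects streptokinase promoter inhibition or plain growth inhibition; 0% = median of DMSO wells and 100% = positive control at its reference dose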
PP5 primary: blocks human protein phosphatase 5 activity; inhibition, % at 6.7 µM; purified PP5c, OMFP substrate fluorescence; P53041; 320,000 tested, 0.18% active;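 active = inhibition above the campaign's mean inhibition across all tested compounds plus 3 SD, cut at about 9.5% in these data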;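 also: 0% = DMSO only and 100% = 100 µM cantharidin control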
Target sequence (P53041 whole entry, looked up): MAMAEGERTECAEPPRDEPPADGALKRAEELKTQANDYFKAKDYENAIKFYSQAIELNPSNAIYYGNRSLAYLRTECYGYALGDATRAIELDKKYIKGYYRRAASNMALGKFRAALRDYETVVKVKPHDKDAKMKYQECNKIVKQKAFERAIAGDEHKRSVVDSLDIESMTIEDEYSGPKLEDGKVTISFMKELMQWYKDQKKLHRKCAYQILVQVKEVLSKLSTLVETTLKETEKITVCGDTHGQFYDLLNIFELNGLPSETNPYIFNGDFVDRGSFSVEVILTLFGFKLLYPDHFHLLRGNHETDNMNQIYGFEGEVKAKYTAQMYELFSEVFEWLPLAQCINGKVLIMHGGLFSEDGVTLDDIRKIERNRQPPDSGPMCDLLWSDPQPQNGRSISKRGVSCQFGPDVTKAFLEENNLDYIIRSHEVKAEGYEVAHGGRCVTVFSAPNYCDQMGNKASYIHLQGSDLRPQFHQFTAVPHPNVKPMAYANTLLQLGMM
Exocytosis inh: lytic granule exocytosis inhibition. TALL-104 LAMP-1 surface exposure, flow cytometry; cells stimulated with thapsigargin and PMA. 360,000 tested, 0.66% active. inhibition, % at 10 µM;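 active = inhibition above about 55%, limit read from the data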
Active calls of the source: *; · = no result shown. Most compounds without a hit are left out; they make up all but 2.8% or so of the library.

SMILES	IDE cell inh	PP1 inh	IDE cell activ	SKKanGAS inh	PP5 primary	Exocytosis inh
Cn1cnc(C(=O)NCc2ccc(CNC(=O)OC(C)(C)C)cc2)c1C(=O)NCc1ccc(CNC(=O)OC(C)(C)C)cc1	1.4	·	-1.6	·	·	5.3
Cc1conc1NC(c1cccs1)c1ccc2cccnc2c1O (centres undefined)	3.7	6.5	·	100.0*	1.4	·
CCCn1c(=O)c(C(=O)N/N=C/c2ccccc2F)c(O)c2ccccc21	1.3	-0.3	-1.8	14.6	-3.0	1.7
Cc1ccc(CSCC(=O)N(C)CC(=O)Nc2c(Cl)cccc2Cl)cc1	-2.3	-5.6	-3.8	0.4	0.3	14.0
COC(=O)c1sccc1NC(=O)Cn1nnc(-c2ccccc2C)n1	1.3	-0.9	3.7	3.9	1.4	-1.8
Cc1nc(N)sc1N=Nc1ccc(F)cc1	-1.2	1.3	3.2	80.9*	4.7	-4.1
CN(C)C1=NCCN1CCC1CCCC1	-1.1	-2.2	3.7	2.3	-1.1	-12.6
COc1ccc(C(=O)Nc2cccc(-c3cc4ccccc4oc3=O)c2)cc1[N+](=O)[O-]	2.6	16.5*	3.0	·	2.1	0.2
Cc1ccc(CCNC(=O)C(C)n2nc(C)c3c(C)n(-c4ccccc4)nc3c2=O)cc1 (centres undefined)	-1.6	2.2	-6.0	3.0	1.1	-7.3
CCCCc1ccc(S(=O)(=O)NC(=O)C2(C)CCN2C(=O)CCc2cccs2)cc1 (centres undefined)	·	·	·	·	·	-6.4
CCCCNC(=O)c1[nH]c(C2CCNCC2)nc1-c1cccc(C(F)(F)F)c1	·	·	·	·	·	-4.3
O=C(Nc1ccc(OCc2ccccc2)cc1)Nc1nnc([C@H]2C[C@H](O)[C@@H](CO)O2)s1	·	·	·	·	·	3.8
Cc1cc2c(=Cc3ccc(N(C)C)cc3)c3ccccc3n2[n+]1C	·	·	-2.3	·	·	4.8
Oc1c(N=NC(=S)Nc2ccccc2F)c2ccccc2n1Cc1cccc(Cl)c1	1.0	2.6	-1.4	51.8*	0.4	-4.4
Cc1ccc(C)c(OCC(=O)Nc2nonc2NC(=O)COc2cc(C)ccc2C)c1	-2.6	16.6*	3.3	4.9	4.9	-0.8
CC(C)(C)NC(=O)/C(=C\c1ccc(Br)cc1)NC(=O)c1cccs1	-0.6	10.3	3.3	-11.8	-0.5	-1.0
Cc1cc(-c2ccc(N=Nc3c(S(=O)(=O)O)cc4cc(S(=O)(=O)O)cc(N)c4c3O)c(C)c2)ccc1N=Nc1c(S(=O)(=O)O)cc2cc(S(=O)(=O)O)cc(N)c2c1O	4.8	75.8*	·	·	17.7*	·
CC(C)CNC(=S)N1CCN(c2nc(-c3ccc(Cl)cc3)cs2)CC1	13.1	0.9	-17.2	17.2	1.4	7.6
O=C(CC1OC(=O)c2ccccc21)Nc1cc(Cl)ccc1N1CCCC1 (centres undefined)	-0.6	4.5	0.0	-0.5	2.7	11.5
CC1CN(S(=O)(=O)c2ccc(C(=O)N(C)C3CCCCC3)cc2)CC(C)O1 (centres undefined)	3.6	·	6.5	·	·	2.5
N#C/C(=N\Nc1ccc(S(=O)(=O)N2CCOCC2)cc1)C(N)=S	8.9	1.1	5.1	64.7*	2.4	-1.5
CC(C)c1ccc(-c2nc(N3CCCC3)nc3n[nH]c(N)c23)cc1	6.2	7.0	6.0	53.0*	2.4	2.7
CC12CCC(C(=O)CC1=O)C2(C)C (centres undefined)	·	·	-2.6	·	·	4.7
Cc1cc(N/N=C/c2c(O)ccc3ccccc23)nc(-c2ccccc2O)n1	2.3	-0.8	5.6	85.1*	5.0	96.2*
O=C(Nc1ccccc1C(F)(F)F)c1cc(-c2ccccc2O)on1	5.0	16.1*	-7.2	-3.6	1.1	-1.0
SMILES	IDE cell inh	PP1 inh	IDE cell activ	SKKanGAS inh	PP5 primary	Exocytosis inh
COC(=O)C[C@H]1C=C[C@@H](NC(=O)C2CC2)[C@@H](CO)O1	·	·	·	·	·	-16.0
OCc1cccc[n+]1CCc1ccccc1	-5.2	-1.5	·	-1.6	0.2	-6.7
COc1ccccc1NC(=O)NCCN1CCN(c2cccc(Cl)c2)CC1	3.1	-0.2	-4.0	-4.5	4.2	4.1
C/C(=N\NC(=O)c1cc2ccccc2cc1O)c1ccc2c(c1)OCO2	1.0	6.0	4.9	80.9*	1.3	-4.9
O=C(COc1ccccc1)NNC(=S)NC(=O)c1ccccc1	4.8	5.1	0.2	74.9*	-2.2	1.7
Oc1ccc(Cl)cc1C(C#Cc1ccccc1)N1CCOCC1 (centres undefined)	-0.7	0.3	0.7	32.3	4.6	4.6
COc1ccc(CCNC(=O)c2cc(-c3ccc(Cl)c(Cl)c3)oc2C)cc1	2.5	-1.8	1.4	52.8*	2.2	7.4
CC(C)(O)c1[nH]c2cc(F)ccc2c1C(C)(C)O	-2.4	0.8	1.8	89.9*	-3.9	-0.3
COc1ccc(Cn2c(N)c(C#N)c3nc4ccccc4nc32)cc1	-3.4	1.2	0.3	5.5	2.2	6.5
CCOC(=O)C1=C(C)N=c2s/c(=C\c3ccc(O)c([N+](=O)[O-])c3)c(=O)n2C1c1ccccc1OC (centres undefined)	-2.3	9.8	-3.0	57.8*	4.9	7.1
COc1ccc(C(=O)c2sc3nc(-c4ccc(OC)cc4)ccc3c2N)cc1	-1.7	0.7	-10.2	-12.5	1.3	3.0
Cc1ccc(Cl)cc1N1CCN(C(=O)c2cn(C)c(=O)c3c2c2ccccc2n3C)CC1	-1.1	-1.7	5.8	81.7*	-0.8	14.7
CC(C)Nc1cc(C(C)(C)C)nc2c(-c3ccccc3)cnn12	3.0	-2.7	5.7	88.7*	-1.8	-3.2
C=C(C)COc1ccc(-c2[nH]ncc2-c2ccc(OC)cc2)c(O)c1	-2.7	5.9	7.1	74.8*	5.8	1.1
CCCn1c2c(c(=N)c3c1CCC3)CCC2	5.4	-1.9	-3.5	13.2	-1.4	-4.8
O=C(c1cc(-c2ccccc2)nc2ccccc12)N1CCN(c2ccccc2O)CC1	-6.7	1.6	3.8	66.8*	4.6	4.4
CN(CC(CC(=O)Nc1nncs1)c1ccccc1)S(=O)(=O)c1ccc(Br)cc1 (centres undefined)	4.7	0.4	3.2	-1.4	3.9	-0.1
CCOC(=O)c1cc2c(=Cc3ccc(N(C)C)cc3)c3ccccc3n2[n+]1C	·	·	-5.3	·	·	67.2*
COc1ccc(C2C=C(c3ccc(Br)cc3)Nc3nc(N4C(=O)CCC4=O)nn32)cc1 (centres undefined)	29.4*	-0.8	-18.9	9.2	-0.3	-0.8
CC(C)NC(=S)N/N=C/c1cc(Br)ccc1O	0.6	-1.2	3.1	61.5*	5.0	0.3
O=C(NNc1c(Cl)cccc1Cl)c1c(F)cccc1Cl	-4.8	-3.2	9.3	51.1*	-1.3	-4.1
